Test [1] has as its target Cytochrome P450 2D6 (Homo sapiens) (UniProt P10635). Put plainly: Cytochrome P450 family 2 subfamily D member 6 (CYP2D6) small molecule antagonists: luciferase biochemical (cell-free) qHTS assay (AID 1645840). Further: nearly all actives have a fitted effect of over 55% in size. Further: potency means the concentration at half of the fitted maximal effect. In a few lines: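 P450-Glo luminescent screen: recombinant CYP2D6 enzyme–proluciferin substrate mix preincubated with compound 10 min at room temperature, then NADPH regeneration added for 1 h at room temperature. Detection reagent added for 20 min; luciferin light read as relative luminescence units.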
On the technique in general: Quantitative high-throughput screening tests each substance at several concentrations.

The target of test [2] is Cytochrome P450 2C9 (Homo sapiens) (UniProt P11712). In words: Cytochrome P450 family 2 subfamily C member 9 (CYP2C9) small molecule antagonists: luciferase biochemical (cell-free) qHTS assay (AID 1645842). Further: nearly all actives have a fitted effect of over 55% in size. Further: potency means the concentration at half of the fitted maximal effect. In a few lines:
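Luminescence, after 20 min with luciferin detection reagent, reflected CYP2C9 turnover during a 1 h NADPH-driven reaction at 37C. Enzyme-substrate mix contained 0.4% bovine serum albumin and was preincubated with compound 10 min at room temperature.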

Test [3] is described as follows: Primary qHTS for inhibitors of nuclear receptor binding SET domain protein 2 (NSD2) in an isogenic RCH-ACV NSD2 p.E1099K mutant (9B) (AID 1645876; active means well fitted curve in the direction sought with a large enough effect; an effect the other way counts as inactive or inconclusive; further: nearly all actives have a fitted effect of over 70% in size; further: potency means the concentration at half of the fitted maximal effect).
Test [4] in a line: Primary qHTS for inhibitors of nuclear receptor binding SET domain protein 2 (NSD2) in an RCH-ACV wild type WT cells (2C) (AID 1645877; active means well fitted curve in the direction sought with a large enough effect; an effect the other way counts as inactive or inconclusive; further: nearly all actives have a fitted effect of over 70% in size; further: potency means the concentration at half of the fitted maximal effect).
Test [5] in a line: Viability counterscreen for antagonist of constitutive androstane receptor (CAR) against the NCATS DSHEA and TCM libraries (AID 1794837; active means well fitted curve in the direction sought with a large enough effect; an effect the other way counts as inactive or inconclusive;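 further: compound exposure lasted 24 h before viability reading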). In a few lines: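 Viability was measured by CellTiter-Fluor fluorescence (405/540 nm, 1 hr) in HepG2-CYP2B6-hCAR cells. Cells were co-treated 24 hr with 48 uM CITCO (final), antagonist mode, and test substances.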
Background: Counterscreens check selectivity or assay interference.

Test [6] is described as follows: Viability counterscreen for agonist of constitutive androstane receptor (CAR) against the NCATS DSHEA and TCM libraries (AID 1794838; active means well fitted curve in the direction sought with a large enough effect; an effect the other way counts as inactive or inconclusive;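 further: cells exposed to compound for 24 h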). The method, boiled down:
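Cell viability, from CellTiter-Fluor fluorescence (405/540 nm), was scored after a 24 h, 37C exposure of HepG2 cells carrying CYP2B6 reporter and hCAR to test substances in presence of 0.75 uM PK11195.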

Test [7] addresses Nuclear receptor subfamily 1 group I member 3 (Homo sapiens) (UniProt Q14994). Put plainly: Primary qHTS for agonist of constitutive androstane receptor (CAR) against the NCATS DSHEA and TCM libraries (AID 1794839; active means well fitted curve in the direction sought with a large enough effect; an effect the other way counts as inactive or inconclusive;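 further: HepG2 cells expressing human CAR with a CYP2B6 reporter plus PK11195 antagonist; luciferase reporter luminescence read with ONE-Glo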). In a few lines: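 Agonist mode in presence of hCAR antagonist PK11195 (0.75 µM final): test substances, 24 h, 37 °C, on HepG2-CYP2B6-hCAR cells. Same-well readouts: fluorescence viability, then ONE-Glo luminescence; CITCO as reference agonist.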

Test [8] in a line: A High-Content qHTS Against Drug Library for the Identification of Small Molecules that Inhibit DYT1 Early Onset Primary Dystonia-Associated Cell Pathology (AID 1645839; calls by dose curve; further: series mostly up to about 46 µM). In a few lines:
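Readout: %pathology, the punctate EGFP-TorsinA distribution from imaging, as the primary channel and cell count as the toxicity counterscreen. HEK293 Flp-In cells expressing delE TorsinA were induced with tetracycline and treated with compound for 48 h.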

The target of test [9] is Cytochrome P450 3A4 (Homo sapiens) (UniProt P08684). Put plainly: Cytochrome P450 family 3 subfamily A member 4 (CYP3A4) small molecule antagonists: luciferase qHTS assay (AID 1645841). Further: potency means the concentration at half of the fitted maximal effect; nearly all actives have a fitted effect of over 45% in size. In a few lines: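 P450-Glo CYP3A4 enzyme with proluciferin substrate was preincubated with DMSO-dissolved compounds for 10 min at room temperature. NADPH regeneration solution started a 1 h reaction. Detection reagent stopped it, and luminescence was read after 20 min.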
Chain of Cytochrome P450 3A4 (Homo sapiens) (P08684 whole entry, looked up): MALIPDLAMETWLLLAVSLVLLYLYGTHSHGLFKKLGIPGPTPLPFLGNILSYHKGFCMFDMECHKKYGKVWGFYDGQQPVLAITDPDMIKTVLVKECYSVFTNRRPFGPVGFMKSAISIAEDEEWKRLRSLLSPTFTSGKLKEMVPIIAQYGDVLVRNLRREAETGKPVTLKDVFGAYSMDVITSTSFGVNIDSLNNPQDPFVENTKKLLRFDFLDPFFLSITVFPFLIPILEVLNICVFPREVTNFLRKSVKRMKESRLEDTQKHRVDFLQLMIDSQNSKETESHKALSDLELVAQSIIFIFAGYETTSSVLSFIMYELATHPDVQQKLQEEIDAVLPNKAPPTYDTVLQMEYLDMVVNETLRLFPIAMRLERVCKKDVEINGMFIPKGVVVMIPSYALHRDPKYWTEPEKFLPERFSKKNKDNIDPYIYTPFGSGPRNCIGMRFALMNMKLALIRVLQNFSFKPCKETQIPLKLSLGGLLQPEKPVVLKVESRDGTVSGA

Test [10] in a line: NCATS anti-infectives library activity on HEK293 viability as a counter-qHTS vs the C. elegans viability qHTS (AID 1745854; active means well fitted curve in the direction sought with a large enough effect; an effect the other way counts as inactive or inconclusive). In a few lines: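 Compounds were acoustically plated (several concentrations, 1:5, final up to 41.7 uM), then 1500 HEK293 cells added per well and incubated 24 hr at 37C, 5% CO2. CellTiter-Glo was added and luminescence read after 10 min.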
Test [11] concerns the target Rap guanine nucleotide exchange factor 3 (Homo sapiens) (UniProt O95398). Put plainly: Confirmatory qHTS for agonist of cAMP-regulated guanine nucleotide exchange factor 3 (EPAC1) (AID 1645881; active means well fitted curve in the direction sought with a large enough effect; an effect the other way counts as inactive or inconclusive;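 further: EPAC1 catalysed release of BODIPY-GDP from Rap1B seen as fluorescence loss; nearly all actives have a fitted effect of over 75% in size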).
Test [12] addresses Rap guanine nucleotide exchange factor 4 (Homo sapiens) (UniProt Q8WZA2). In words: Confirmatory qHTS for antagonist of cAMP-regulated guanine nucleotide exchange factor 4 (EPAC2) (AID 1645885; active means well fitted curve in the direction sought with a large enough effect; an effect the other way counts as inactive or inconclusive; further: potency means the concentration at half of the fitted maximal effect; nearly all actives have a fitted effect of over 25% in size).
Test [13] has the same target. In words: Confirmatory qHTS for agonist of cAMP-regulated guanine nucleotide exchange factor 4 (EPAC2) (AID 1645884; active means well fitted curve in the direction sought with a large enough effect; an effect the other way counts as inactive or inconclusive;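 further: nucleotide exchange releases bodipy-GDP from Rap1 and this lowers its fluorescence; nearly all actives have a fitted effect of over 65% in size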).

Values joined by “and” are separate entries in the source; they are usually repeats but may differ in a detail not shown here. Equal entries are not always repeated. Inconclusive results are not listed. Active and inactive are the calls of the source. Unless noted, the call rests on the fitted dose curve; in most records, active means well fitted curve in the direction sought with a large enough effect in the repeat runs; inconclusive means weak or mixed curves; inactive means no such curve, though single readings can be large; an effect the other way counts as inactive or inconclusive.

Chain of Rap guanine nucleotide exchange factor 4 (Homo sapiens) (Q8WZA2 whole entry, looked up): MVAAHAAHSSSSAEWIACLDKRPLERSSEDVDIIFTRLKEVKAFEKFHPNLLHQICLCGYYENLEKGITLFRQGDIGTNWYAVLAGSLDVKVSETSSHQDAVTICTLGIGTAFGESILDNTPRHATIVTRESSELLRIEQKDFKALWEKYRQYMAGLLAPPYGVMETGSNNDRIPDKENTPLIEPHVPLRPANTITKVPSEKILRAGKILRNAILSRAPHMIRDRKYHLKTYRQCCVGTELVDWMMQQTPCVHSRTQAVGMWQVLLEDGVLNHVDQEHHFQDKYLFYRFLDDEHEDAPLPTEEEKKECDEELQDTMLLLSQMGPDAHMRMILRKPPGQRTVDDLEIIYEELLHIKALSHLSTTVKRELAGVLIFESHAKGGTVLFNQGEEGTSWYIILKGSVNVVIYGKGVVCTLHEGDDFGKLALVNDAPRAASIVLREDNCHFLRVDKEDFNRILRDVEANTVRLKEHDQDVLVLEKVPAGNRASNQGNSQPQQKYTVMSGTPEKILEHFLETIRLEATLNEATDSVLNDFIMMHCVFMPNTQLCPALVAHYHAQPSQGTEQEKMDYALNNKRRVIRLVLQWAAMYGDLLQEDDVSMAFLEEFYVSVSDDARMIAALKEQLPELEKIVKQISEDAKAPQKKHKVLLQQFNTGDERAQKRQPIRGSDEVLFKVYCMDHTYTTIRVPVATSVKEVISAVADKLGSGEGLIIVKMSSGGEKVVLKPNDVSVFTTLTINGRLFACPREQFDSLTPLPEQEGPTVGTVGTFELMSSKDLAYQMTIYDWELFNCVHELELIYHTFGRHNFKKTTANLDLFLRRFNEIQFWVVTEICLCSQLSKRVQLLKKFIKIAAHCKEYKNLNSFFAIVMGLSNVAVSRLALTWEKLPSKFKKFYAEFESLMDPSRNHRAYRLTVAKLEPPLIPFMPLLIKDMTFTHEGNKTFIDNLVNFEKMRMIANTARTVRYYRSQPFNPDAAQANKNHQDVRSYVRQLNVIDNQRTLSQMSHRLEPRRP
Chain of Cytochrome P450 2C9 (Homo sapiens) (P11712 whole entry, looked up): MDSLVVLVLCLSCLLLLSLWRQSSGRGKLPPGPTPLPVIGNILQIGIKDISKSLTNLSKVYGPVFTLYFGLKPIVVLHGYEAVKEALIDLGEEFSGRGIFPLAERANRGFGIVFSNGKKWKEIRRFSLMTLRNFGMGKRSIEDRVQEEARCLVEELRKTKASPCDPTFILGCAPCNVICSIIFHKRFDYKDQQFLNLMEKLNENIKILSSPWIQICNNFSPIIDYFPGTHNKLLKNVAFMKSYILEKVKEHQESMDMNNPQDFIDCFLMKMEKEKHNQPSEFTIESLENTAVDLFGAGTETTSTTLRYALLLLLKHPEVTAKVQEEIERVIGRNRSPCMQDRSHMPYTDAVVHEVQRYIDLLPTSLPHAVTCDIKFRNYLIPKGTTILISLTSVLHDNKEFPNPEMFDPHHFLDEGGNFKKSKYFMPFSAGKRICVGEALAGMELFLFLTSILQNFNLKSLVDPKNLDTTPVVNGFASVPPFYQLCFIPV
Chain of Cytochrome P450 2D6 (Homo sapiens) (P10635 whole entry, looked up): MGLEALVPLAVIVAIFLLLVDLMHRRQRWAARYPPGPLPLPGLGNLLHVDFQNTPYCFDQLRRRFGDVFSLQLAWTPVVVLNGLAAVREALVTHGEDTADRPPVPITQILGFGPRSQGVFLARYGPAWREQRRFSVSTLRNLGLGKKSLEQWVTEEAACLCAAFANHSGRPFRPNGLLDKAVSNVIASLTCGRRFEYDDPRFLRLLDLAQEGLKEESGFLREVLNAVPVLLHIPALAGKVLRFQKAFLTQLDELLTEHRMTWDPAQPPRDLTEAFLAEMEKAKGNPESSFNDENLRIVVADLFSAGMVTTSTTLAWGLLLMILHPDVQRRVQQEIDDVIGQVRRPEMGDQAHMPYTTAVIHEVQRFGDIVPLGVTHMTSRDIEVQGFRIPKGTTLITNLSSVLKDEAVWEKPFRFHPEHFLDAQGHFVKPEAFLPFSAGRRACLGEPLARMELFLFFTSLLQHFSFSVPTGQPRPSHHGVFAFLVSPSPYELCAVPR
Chain of Rap guanine nucleotide exchange factor 3 (Homo sapiens) (O95398 whole entry, looked up): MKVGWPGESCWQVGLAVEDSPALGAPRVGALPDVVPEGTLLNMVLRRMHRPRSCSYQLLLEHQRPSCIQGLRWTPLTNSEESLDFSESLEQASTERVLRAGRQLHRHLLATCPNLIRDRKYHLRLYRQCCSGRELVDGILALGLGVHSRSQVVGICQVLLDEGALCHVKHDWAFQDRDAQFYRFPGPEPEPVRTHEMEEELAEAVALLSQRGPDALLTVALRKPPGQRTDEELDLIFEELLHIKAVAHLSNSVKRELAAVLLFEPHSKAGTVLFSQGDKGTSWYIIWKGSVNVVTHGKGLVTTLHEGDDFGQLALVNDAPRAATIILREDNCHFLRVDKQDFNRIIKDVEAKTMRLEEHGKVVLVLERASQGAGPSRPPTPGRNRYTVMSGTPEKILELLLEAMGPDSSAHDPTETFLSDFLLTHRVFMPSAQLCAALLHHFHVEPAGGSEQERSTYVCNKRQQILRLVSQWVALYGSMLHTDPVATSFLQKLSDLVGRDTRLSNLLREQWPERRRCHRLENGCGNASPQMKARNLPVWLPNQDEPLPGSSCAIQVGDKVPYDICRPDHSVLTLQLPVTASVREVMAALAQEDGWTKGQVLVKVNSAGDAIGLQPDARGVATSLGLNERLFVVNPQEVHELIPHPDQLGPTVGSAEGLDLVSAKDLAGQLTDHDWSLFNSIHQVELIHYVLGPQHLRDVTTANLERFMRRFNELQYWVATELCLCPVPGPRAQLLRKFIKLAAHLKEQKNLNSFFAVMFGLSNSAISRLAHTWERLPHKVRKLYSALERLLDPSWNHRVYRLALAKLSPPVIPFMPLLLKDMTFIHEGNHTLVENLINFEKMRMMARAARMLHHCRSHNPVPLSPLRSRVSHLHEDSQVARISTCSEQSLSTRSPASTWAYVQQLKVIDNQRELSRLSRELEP
Chain of Nuclear receptor subfamily 1 group I member 3 (Homo sapiens) (Q14994 whole entry, looked up): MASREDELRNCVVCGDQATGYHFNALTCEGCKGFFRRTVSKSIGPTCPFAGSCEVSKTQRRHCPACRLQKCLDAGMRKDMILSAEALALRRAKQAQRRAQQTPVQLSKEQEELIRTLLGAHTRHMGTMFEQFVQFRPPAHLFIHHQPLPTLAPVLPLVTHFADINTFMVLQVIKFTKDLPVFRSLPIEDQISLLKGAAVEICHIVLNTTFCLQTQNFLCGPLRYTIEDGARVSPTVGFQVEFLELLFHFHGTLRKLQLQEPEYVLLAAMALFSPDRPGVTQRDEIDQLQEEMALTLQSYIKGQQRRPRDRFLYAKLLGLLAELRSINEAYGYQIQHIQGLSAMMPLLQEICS

Turning to `Nc1ccc(S(=O)(=O)Nc2cnc3ccccc3n2)cc1`, the Potency entry in test [1], in test [3] and in test [4] was “inactive” in each case. The Potency in [2] was 15.5 µM (active).

On to `CCc1nn(CCCN2CCN(c3cccc(Cl)c3)CC2)c(=O)n1CCOc1ccccc1`, for which the Potency in test [1] was 0.977 µM (active). Also, in [2], the Potency entry was “inactive”.

On to `O=C(c1ccc(F)cc1)C1CCN(CCn2c(=S)[nH]c3ccccc3c2=O)CC1`, for which, in test [1], the Potency is 0.776 µM (active).

Take `CCCCCCCCCCCCCCCC(=O)O`: the Potency result in test [1], in [2] and in test [3] was “inactive” in each case. For the same molecule, the molecule was called inactive in [5], in test [6] and in [7].

As for `C=C[C@H]1CN2CC[C@H]1C[C@H]2[C@H](O)c1ccnc2ccc(OC)cc12`, the Potency result in test [8] and in test [2] was “inactive” throughout.

Turning to `O=C(Nc1ccc([N+](=O)[O-])cc1)Nc1ccc([N+](=O)[O-])cc1`, the Potency entry in test [1], in test [2], in test [3] and in test [4] was “inactive” each time.

Take `CCOc1ccccc1OCCN[C@H](C)Cc1ccc(OC)c(S(N)(=O)=O)c1`: the Potency entry in test [8], in [2], in test [3] and in test [4] was “inactive” throughout. Besides, the Potency in [1] is 15.5 µM (active).

Take `CCOc1ccccc1C(N)=O`: the Potency result in test [1] and in [2] was “inactive” in each case. Further, the Potency in [3] is 18.8 µM (active).

For `CCCCCCCCCCCCOCCOCCOCCOCCOCCOCCOCCOCCOCCO`, the Potency in test [1] was 12.3 µM (active); in test [2], 21.9 µM (active); in test [4], 11.9 µM (active).

On to `N#CCC(=O)NN`, for which the Potency result in [1], in test [2] and in [3] was “inactive” in each case.

As for `O=C1OC2(c3ccccc31)c1cc(Br)c(O)c(Br)c1Oc1c2cc(Br)c(O)c1Br`, the Potency in test [9] is 17.4 µM (active); in [2], 12.3 µM (active).

Consider `CN1CCC[C@@H]1CCO[C@](C)(c1ccccc1)c1ccc(Cl)cc1`, for which the Potency in [3] is 21.1 µM (active); in [4], 13.3 µM (active).

As for `Cc1ccc2c(Br)cc(Br)c(O)c2n1`, the Potency entry in test [1] and in test [2] was “inactive” throughout. Moreover, the Potency in [3] is 7.5 µM (active); in test [4] it was 2.37 µM (active).

As to `O=C(NC1CCN(CCc2c[nH]c3ccccc23)CC1)c1ccccc1`, the Potency in test [1] was 1.23 µM (active). Besides, the Potency entry in test [2] is “inactive”.

For the molecule `CC(=O)NO`, the Potency entry in [8], in test [2], in [3] and in test [4] was “inactive” throughout.

Turning to `C[C@@H](O)[C@H]1C(=O)N2C(C(=O)O)=C([C@H]3CCCO3)S[C@H]12`, the Potency entry in [8], in [1], in test [2], in test [3] and in test [4] was “inactive” each time.

For the molecule `O=[N+]([O-])c1ccc(/C=N\O)o1`, the Potency in [1] was 13.8 µM (active). The Potency entry in test [2] and in test [4] was “inactive” each time.

For the molecule `CC(=O)Nc1ccc(CC(=O)O)cc1`, the Potency result in test [8], in test [1], in test [2], in test [3] and in test [4] was “inactive” throughout.

For the molecule `CC(C)Nc1cccnc1N1CCN(C(=O)c2cc3cc(NS(C)(=O)=O)ccc3[nH]2)CC1`, the Potency entry in test [8] was “inactive”. For the same molecule, the values for the Potency in test [1] and in test [2] were 6.92 µM (active) and 1.95 µM (active), respectively. For the same molecule, in [10], the outcome was inactive.

As for `CCC(Cc1c(I)cc(I)c(N)c1I)C(=O)O` (stereo not drawn), the Potency result in test [8] and in test [3] was “inactive” each time. Also, in test [1], the Potency is 15.5 µM (active).

`O=C(O)P(=O)(O)O`: the Potency entry in test [8], in [1] and in test [2] was “inactive” throughout. In test [10], the result was inactive.

`Oc1ccc(Cl)cc1Cc1cc(Cl)ccc1O`: the Potency in test [1] was 27.5 µM (active); in [2], 7.76 µM (active); in [4], 18.8 µM (active); in test [12], 35 µM (active). Also, the molecule was called inactive in test [11].

On to `C=C[C@H]1CN2CC[C@H]1C[C@@H]2[C@@H](O)c1ccnc2ccc(OC)cc12`, for which the Potency result in test [8], in [2] and in [4] was “inactive” in each case. The molecule was called inactive in test [10].

With `CO[C@H]1C=CO[C@@]2(C)Oc3c(C)c(O)c4c(O)c(c(/C=N/N5CCN(C)CC5)c(O)c4c3C2=O)NC(=O)/C(C)=C\C=C[C@H](C)[C@H](O)[C@@H](C)[C@@H](O)[C@@H](C)[C@H](OC(C)=O)[C@@H]1C`, the Potency result in test [1] was “inactive”. Besides, the call in test [11] and in [13] was inactive. The Potency in test [12] is 44.1 µM (active).

`Cc1ccc(O)c([C@H](CCN(C(C)C)C(C)C)c2ccccc2)c1`: the Potency in test [1] was 2.45 µM (active) and 2.13 µM (active); in [3], 21.1 µM (active). The Potency entry in test [2] is “inactive”.

In the case of `CCCCc1cc2ccccc2c(OCCN(C)C)n1`, the Potency is 2.19 µM (active) in [1] and 18.8 µM (active) in test [4]. In addition, in test [2], the Potency result is “inactive”.

As to `CCOC(=O)[C@@](C)(N)Cc1ccc(O)c(O)c1`, the Potency in [1] was 7.76 µM (active). The Potency result in test [2] was “inactive”.

Regarding `CC(O)Cn1cnc2c1c(=O)n(C)c(=O)n2C` (stereo not drawn), the Potency result in test [8], in [3] and in [4] was “inactive” each time.

For `O=C(Nc1ccccc1)OCC(CN1CCCCC1)OC(=O)Nc1ccccc1` (stereo not drawn), the Potency in [1] was 0.155 µM (active); in test [2], 13.8 µM (active). The outcome in test [10] was inactive.

In the case of `CC(=O)Nc1ccc(OC(=O)c2ccccc2OC(C)=O)cc1`, the Potency result in test [8], in test [2], in test [3] and in [4] was “inactive” each time. For the same molecule, in test [1], the Potency is 15.5 µM (active).

The values above are taken from PubChem BioAssay (NCATS).
